Screening results deposited in PubChem by National Center for Advancing Translational Sciences (NCATS).
An excerpt weighted towards active compounds, which were near 19% of everything screened.
HepG2 viability: kills HepG2 cells in TGF-b inhibitor counter-screen | 410,000 compounds, 0.76% hits | HepG2 CAGA-GFP viability, ATP luminescence, 18 h | Potency, µM (top dose mostly 46.1 µM), for inactives: top-dose activity change, negative = cytotoxicity, usual class: cytotoxic; further: potency means the concentration at half of the fitted maximal effect
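HepG2 CAGA-GFP cells (1000/well, DMEM with 1% FBS) received compound, then TGF-beta at 500 pg/mL final, and were incubated 18 hours at 37 degrees C. Viability was read by CellTiter-Glo luminescence. Media-only wells were set as complete cell-killing and DMSO as no toxicity.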
DT40 TDP1 CPT: growth inhibition of DT40 Tdp1-/-;hTDP1 cells with camptothecin (screen for TDP1 inhibitors). chicken DT40 Tdp1-/-;hTDP1 cells + 20 nM CPT, ATP luminescence, 48 h. Potency, µM (highest dose often 46.2 µM), inactives show top-dose activity change, negative = growth inhibition, hits mostly inhibitors. 420,000 compounds, 12% hits. AID 686979; further: potency means the concentration at half of the fitted maximal effect; on the % scale 0 is the no-effect control and ±100 the full control effect; nearly all actives have a fitted effect of over 55% in size
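Cell growth measured by CellTiter-Glo luminescence after a minimum 48 h, 37 C compound exposure with 20 nM CPT in Tdp1-knockout DT40 cells stably expressing hTDP1, seeded 400/well; qHTS titration format.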
IL-1B inflam inh: inflammasome signaling inhibition, IL-1 beta readout; activity change, % at 57.5 µM; 360,000 compounds, 4.7% hits; AID 743279; THP-1 LPS/ATP IL-1B secretion, AlphaLISA, 16 h; stronger effect = lower value; in the data active means activity change below about -50%; inconclusive means mostly about -30% to -49%; further: on the % scale 0 is the no-effect control and ±100 the full control effect
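Secreted IL-1B measured by AlphaLISA bead assay after 16 h compound exposure of THP-1 cells; compounds (final up to 57.5 uM) added 1 h before LPS (250 ng/mL) and ATP (1.25 mM) stimulation; lower signal means less secretion.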
S-ASM inh: blocks human secretory acid sphingomyelinase. 340,000 compounds, 0.006% hits. Potency, µM (series often up to 57.5 µM), for inactives: at the top dose activity change, negative = inhibition, usual class: inhibitors. P17405. AID 504937. placental ASM, HMU-PC fluorogenic substrate, 60 min; further: potency means the concentration at half of the fitted maximal effect
Target sequence (P17405 47-631 limits assumed): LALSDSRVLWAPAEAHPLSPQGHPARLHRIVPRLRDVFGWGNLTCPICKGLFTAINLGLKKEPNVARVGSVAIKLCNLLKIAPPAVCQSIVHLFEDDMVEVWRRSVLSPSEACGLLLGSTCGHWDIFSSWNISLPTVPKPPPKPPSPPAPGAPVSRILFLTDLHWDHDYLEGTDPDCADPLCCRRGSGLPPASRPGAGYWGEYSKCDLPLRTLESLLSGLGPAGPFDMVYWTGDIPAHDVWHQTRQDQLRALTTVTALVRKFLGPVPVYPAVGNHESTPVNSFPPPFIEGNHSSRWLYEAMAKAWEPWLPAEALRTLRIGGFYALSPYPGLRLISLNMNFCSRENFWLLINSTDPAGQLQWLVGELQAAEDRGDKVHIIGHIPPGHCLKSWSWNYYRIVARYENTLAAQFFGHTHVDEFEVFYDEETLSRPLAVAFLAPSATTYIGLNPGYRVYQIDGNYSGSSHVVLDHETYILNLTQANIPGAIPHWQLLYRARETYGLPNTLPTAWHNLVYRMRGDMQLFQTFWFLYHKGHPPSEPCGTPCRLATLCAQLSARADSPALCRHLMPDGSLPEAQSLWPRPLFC
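Human placenta-derived ASM enzyme was preincubated with compound for 10 minutes at room temperature, then given fluorogenic substrate HMU-PC0 (9 uM final) for 60 minutes at 37 °C; a pH 10 stop preceded fluorescence reading at Ex 386/Em 447 nm.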
TGFb inhibitor: inhibitors of TGF-b signaling; HepG2 CAGA-GFP TGF-b/SMAD3 reporter, GFP fluorescence, 18 h; TGF-beta stimulated, 500 pg/mL final; Potency, µM (highest dose often 46.1 µM), for the others: at the highest dose activity, negative = inhibition, hits mostly inhibitors; 410,000 compounds, 1.2% hits; AID 588855; further: potency means the concentration at half of the fitted maximal effect; on the % scale 0 is the no-effect control and ±100 the full control effect; nearly all actives have a fitted effect of over 65% in size
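Inhibition of TGF-beta-driven CAGA-GFP reporter expression in HEPG2 cells is measured by cellular GFP fluorescence after 18 h stimulation with 500 pg/mL recombinant TGF-beta in 1% FBS medium at 37 degrees C.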
TDP1 cell noCPT: qHTS for Inhibitors of human tyrosyl-DNA phosphodiesterase 1 (TDP1): qHTS in cells in absence of CPT | DT40 Tdp1-/- hTDP1 cells, no CPT, ATP luminescence, 48 h | Potency, µM (series often up to 46.2 µM), for the others: at the highest dose activity change, negative = growth inhibition, most hits filed as inhibitors | 420,000 compounds, 15% hits; further: potency means the concentration at half of the fitted maximal effect; on the % scale 0 is the no-effect control and ±100 the full control effect; nearly all actives have a fitted effect of over 55% in size
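Growth kinetics read by CellTiter-Glo luminescence after ≥48 hr at 37 °C. Cells: DT40 Tdp1-/- stably carrying human TDP1, 400 per well, compound exposure in the absence of CPT (DMSO vehicle).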
Active calls of the source: *; ? = inconclusive; . = no result given. Unless noted, the call rests on the fitted dose curve; in most records, active means well fitted curve in the direction sought with a large enough effect; inconclusive means small, poorly fitted or top-dose-only effect, or another doubt; inactive means no such curve, though single readings can be large; an effect the other way counts as inactive or inconclusive.

SMILES | HepG2 viability | DT40 TDP1 CPT | IL-1B inflam inh | S-ASM inh | TGFb inhibitor | TDP1 cell noCPT
O=C(Nc1ncc2c(n1)CC(c1ccccc1)CC2=O)c1ccco1 (stereo not drawn) | 0.6% | -13.7% | -10.8 | 8.1% | -2.5% | -12.5%
Cc1c(C(C)CCCO)oc(=O)c2c1Oc1c(C)c(C(C)C[C@H](C)O)oc(=O)c1C2 (stereo partly drawn) | -26.4% | ? | 4.8 | -0.2% | -7.0% | ?
CCOCCCNC(=O)c1cc2cc3cc(OC)ccc3nc2o1 | 3.4% | 16.4µM* | -2.0 | 302.7% | 10.4% | -29.4%
CCCCN1C(=O)C(=O)N(CC(=O)Nc2ccc(OC(F)(F)F)cc2)C1=O | 2.1% | ? | 33.2 | -0.9% | -5.1% | -19.2%
Cc1ccccc1Cn1ccn(-c2ccc(F)c(F)c2)c(=O)c1=O | 1.1% | 25.7% | . | . | 6.2% | 1.8%
COc1ccc(C(=O)CC(=O)C(=O)Nc2cccc([N+](=O)[O-])c2C)cc1 | -10.2% | 20.6µM* | -5.1 | -4.3% | 0.4% | 16.4µM*
COc1ccc(NC(=O)Cn2c(=O)n(CCc3ccccc3)c(=O)c3ccccc32)cc1 | 0.4% | -26.6% | . | . | -1.9% | ?
COc1ccccc1N(C)S(=O)(=O)c1ccc(C(=O)Nc2nccs2)cc1 | -21.9% | ? | -8.0 | -11.9% | -24.4% | 6.51µM*
COc1ccc(NC(=O)C2CCC(CNS(=O)(=O)c3ccc(Br)s3)CC2)c(OC)c1 (stereo not drawn) | -16.7% | 18.4µM* | . | . | ? | ?
CCOc1cc(CNCCSc2nnnn2-c2ccccc2)ccc1OC | -21.9% | 11.6µM* | . | . | -0.6% | 10.3µM*
COc1cccc(OCc2ccc(Cn3nc(NC(=O)NCCc4ccc(OC)c(OC)c4)c4ccccc43)cc2)c1 | -17.9% | -27.9% | -11.4 | . | 16.8% | ?
OCc1nc2ccccc2n1CC(O)COc1ccccc1 (stereo not drawn) | 7.7% | -16.4% | -22.9 | -0.4% | 1.3% | -14.6%
O=C(NC1CC1)c1ccc2nc([C@@H]3O[C@H](CO)[C@H](O)[C@H](O)[C@H]3O)[nH]c2c1 | -0.9% | -14.7% | -5.8 | . | 5.8% | -6.2%
C/C(Cn1cnc([N+](=O)[O-])n1)=N\NC(=O)c1ccncc1 | -11.7% | -25.3% | 25.1 | 0.8% | -10.8% | 10.5%
CCNC(=S)N/N=C(\C)c1cc2ccccc2o1 | -19.7% | ? | -51.6* | -3.9% | ? | ?
CN(C)c1ccc(CNc2ccc3c(c2)ncn3C)cc1 | -19.2% | 14.6µM* | -58.6* | 2.4% | 0.7% | 23.1µM*
COc1ccc(NC(=O)CSc2nc3nc(C)cc(C)n3n2)cc1OC | -1.5% | -2.7% | . | . | 9.7% | -8.5%
COc1cccc2ccc(/C=C/c3ccc4c(c3)OCO4)nc12 | 4.1% | ? | . | . | 8.5% | ?
COc1ccc(-c2nc3c(C)cc(Br)cn3c2Cc2ccc(C)cc2)cc1OC | -9.5% | ? | 0.0 | . | ? | ?
Cc1cc(C)c(NC(=O)CCS(=O)(=O)c2cc3c(cc2Cl)NC(=O)CO3)c(C)c1 | -8.0% | . | . | . | -10.2% | .
O=C(Nc1cc(S(=O)(=O)N2CCOCC2)ccc1Cl)c1cc([N+](=O)[O-])ccc1Cl | -4.7% | ? | -97.4* | -3.7% | ? | 14.6µM*
CCc1nc2ccc(C(=O)N(C)CCCN(C)C)cn2c1N(C)CCCc1ccccc1 | -20.8% | ? | -11.9 | . | -2.1% | ?
O=C(COC(=O)CCNS(=O)(=O)c1ccccc1F)Nc1nnc(-c2ccccc2)o1 | 24.8% | 4.5% | 13.2 | 1.0% | 4.2% | 7.8%
CCCc1c(-c2ccc(F)cc2F)ncn1Cc1cccc(-c2ccccc2)c1 | . | 5.17µM* | -9.0 | . | . | 4.11µM*
COc1ccc(N2CC(C(=O)N[C@@H](CC(C)C)C(=O)NC3CCCCC3)CC2=O)cc1 (stereo partly drawn) | -2.9% | 18.5% | 3.2 | 3.6% | 17.7% | -21.6%
SMILES | HepG2 viability | DT40 TDP1 CPT | IL-1B inflam inh | S-ASM inh | TGFb inhibitor | TDP1 cell noCPT
CN(C)c1ccc(/C=C2/C[N+](C)(C)C/C(=C/c3ccc(N(C)C)cc3)C2=O)cc1 | 12.6µM* | 2.59µM* | -98.2* | ? | 0.1% | 3.66µM*
CC1(C(=O)NCc2ccc(Cl)cc2)CCN1C(=O)Cc1cccs1 (stereo not drawn) | -29.6% | ? | -18.6 | . | 0.1% | ?
COc1ccc(-c2cc(C(=O)N(C)CCc3ccc(OC)c(OC)c3)c3ccccc3n2)cc1 | -4.0% | 14.6µM* | -4.8 | 11.5% | 3.0% | 23.1µM*
CCOc1ccc(C(=O)C2CCN(CC(=O)Nc3ccccc3N3CCOCC3)CC2)cc1 | -13.2% | 16.4µM* | -25.1 | 2.0% | 14.1µM* | 18.4µM*
CC(C)(C)OC(=O)N1CCC(c2c(C(=O)NCCCN3CCc4ccccc4C3)cnn2-c2ccccc2)CC1 | -39.5% | ? | . | . | ? | 23.1µM*
Cc1nc2c(C)cccc2cc1C(=O)N/N=C/c1cccnc1 | -27.6% | 5.17µM* | -66.9* | 1.1% | 11.9% | 6.51µM*
COc1ccc(-c2nc3ccccc3n2OC(C)C(=O)O)cc1 (stereo not drawn) | 1.0% | -6.1% | 4.9 | 7.5% | 4.0% | -19.5%
O=C(COc1ccccc1Br)NCCc1nc2ccccc2[nH]1 | -11.7% | -28.2% | 12.1 | -1.9% | -18.6% | -22.3%
CN(Cc1ccccc1)S(=O)(=O)c1ccc(N2CCCC2=O)cc1 | -25.4% | ? | 29.6 | 0.7% | ? | ?
CCN(CC)S(=O)(=O)c1cccc(NC(=O)CN(C)Cc2cccc(OC)c2)c1 | -2.4% | ? | 29.1 | -1.8% | -19.1% | 23.1µM*
O=C(Cn1c(=O)c2sccc2n(Cc2ccc([N+](=O)[O-])cc2)c1=O)NCCc1ccccc1 | -2.8% | ? | -27.5 | 0.2% | 9.2% | 13µM*
Cc1cccc(N(C)c2nc3ccc(C)cc3n3nnnc23)c1 | -24.1% | ? | . | . | -3.7% | ?
C=C(C)CNC(=S)N=Nc1c(O)[nH]c2ccc([N+](=O)[O-])cc12 | 2.1% | 4.11µM* | 12.0 | -18.2% | ? | 4.61µM*
N=c1c2c3c(sc2nc2n1CCCCC2)CCCCC3 | -22.2% | 23.1µM* | -11.6 | -0.1% | -3.8% | 11.6µM*
COc1cc(/C=C(\C#N)c2nc3ccc(C)cc3[nH]2)cc([N+](=O)[O-])c1O | -2.6% | ? | 47.9 | ? | ? | 20.6µM*
Cc1ccc(C2=NS(=O)(=O)N(C)C(C(=O)Nc3ccc4c(c3)OCO4)=C2)cc1 | -27.0% | ? | 11.0 | -17.4% | ? | ?
